# Assay results reported in PubChem BioAssay (NCI).
# Compounds without any hit were thinned out: in the full panel of roughly 83,000, 20% have a hit.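 Percent growth is the endpoint: 0 to 100 indicates growth inhibition (40 means 60% inhibition), 0 means no net growth, and negative values indicate cell death.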 Values without a mark were called inactive. Active and inactive are the calls of the source. How the source made its calls: active means growth percent below 10; inactive means the rest.
# How the values were obtained:
# Assay in all cases: NCI-60 one-dose screen, 48 h (100 = growth as untreated, 0 = no growth, -100 = all killed)
# Settings in all cases: 10 µM unless noted
# HCT-15 colon = system: HCT-15 colon
# HT29 colon = system: HT29 colon
# SNB-75 CNS = system: SNB-75 CNS
# SNB-19 CNS = system: SNB-19 CNS
# U251 CNS = system: U251 CNS
# PC-3 prostate = system: PC-3 prostate
# SK-MEL-5 melanoma = system: SK-MEL-5 melanoma
# UACC-62 melanoma = system: UACC-62 melanoma
# LOX IMVI melanoma = system: LOX IMVI melanoma
# SK-MEL-28 melanoma = system: SK-MEL-28 melanoma
# SK-MEL-2 melanoma = system: SK-MEL-2 melanoma
# EKVX NSCLC = system: EKVX NSCLC
# SN12C renal = system: SN12C renal
# UO-31 renal = system: UO-31 renal
# TK-10 renal = system: TK-10 renal
# ACHN renal = system: ACHN renal
# A498 renal = system: A498 renal
# CCRF-CEM leukemia = system: CCRF-CEM leukemia
# MOLT-4 leukemia = system: MOLT-4 leukemia
# CAKI-1 renal = system: CAKI-1 renal
SMILES,growth (HCT-15 colon),growth (HT29 colon),growth (SNB-75 CNS),growth (SNB-19 CNS),growth (U251 CNS),growth (PC-3 prostate),growth (SK-MEL-5 melanoma),growth (UACC-62 melanoma),growth (LOX IMVI melanoma),growth (SK-MEL-28 melanoma),growth (SK-MEL-2 melanoma),growth (EKVX NSCLC),growth (SN12C renal),growth (UO-31 renal),growth (TK-10 renal),growth (ACHN renal),growth (A498 renal),growth (CCRF-CEM leukemia),growth (MOLT-4 leukemia),growth (CAKI-1 renal)
OCCOCCN(Cc1ccccn1)Cc1cc(I)cc(I)c1O,24.2%,98.5%,99.9%,94.7%,83.5%,75.5%,93.9%,94.8%,62.3%,95.4%,87.1%,87.7%,89.8%,42.9%,58.9%,41.2%,89.9%,81.9%,86.2%,
C/C(=N/O)c1ccc(F)cc1,11.5%,16.5%,123%,87.8%,83.2%,75.5%,89.2%,78.3%,69.5%,126%,7.9% (active),105%,81.4%,80.8%,92.8%,-10.4% (active),111%,,77.7%,61%
Cc1ccc(C2=Nc3c(N)ncnc3NC(c3ccc4c(c3)OCO4)C2)cc1 (centres undefined),34.6%,14.1%,53.5%,73.2%,46.9%,62.5%,33.3%,48.5%,59.3%,58%,61.8%,83.2%,96.8%,60.9%,84.5%,,55.4%,-39.4% (active),49.3%,56.6%
c1ccc(CNc2c3ccccc3nc3ccccc23)cc1,24.6%,19%,64.4%,39.4%,38.5%,37.2%,63.1%,61%,19.8%,85.5%,60.8%,48.1%,37.5%,23.8%,48.7%,,16.6%,39%,15.5%,33.1%
O=C(O)c1ccc(-n2cc(/C=N/Nc3ccc(F)cc3)c(-c3cc4ccccc4oc3=O)n2)cc1,33.9%,91%,85.6%,89.2%,104%,69.8%,93.6%,46.1%,46.6%,92.3%,83.3%,52.9%,101%,39.8%,113%,,109%,40.2%,48.1%,68.6%
Nc1ncnc2c1N=C(c1ccc3c(c1)OCO3)CC(c1cccc(Nc3ccnc4cc(Cl)ccc34)c1)N2 (centres undefined),36.4%,27.8%,74.6%,58.2%,26.5%,54.2%,53.4%,57%,27.2%,91.3%,68.7%,62.2%,50.7%,44%,65.7%,,61.5%,21.5%,52.7%,53.4%
O=S(=O)(NCCNc1nccc(-c2c(-c3cccc(F)c3)nc3occn23)n1)c1ccc(Br)cc1,77.9%,52.3%,78.4%,93.3%,85.5%,73.8%,76.3%,77.5%,75.9%,91.9%,103%,,78.7%,64%,103%,62%,81.3%,60.3%,82.5%,70.5%
Cc1cccnc1NC(=S)Nc1ncccc1C,104%,103%,96.2%,104%,99.7%,99.9%,101%,100%,107%,111%,103%,95.6%,98.4%,108%,90.1%,,115%,91.4%,60.3%,70.7%
CN(C)Cc1ccc(NC(=O)c2cncc(C#Cc3cnc(N)c4ncccc34)c2)cc1F,-55.7% (active),3.71% (active),123%,87.2%,74.8%,75.2%,77.3%,94.2%,-65% (active),-48.2% (active),88.6%,93.4%,86.4%,108%,141%,,73.9%,4.73% (active),76.3%,87.7%
O=C(CCC(=O)N/N=C/c1ccccc1O)N/N=C/c1ccccc1O,22.5%,84.1%,78.6%,57.9%,26%,31.1%,36.3%,24.9%,21%,45.2%,69.7%,41.1%,70.2%,17.4%,44%,,80%,25%,18.1%,27.7%
O=C(Nc1ccc(NC(=O)c2cc(=O)[nH]c3ccccc23)cc1)Nc1cccc(C(F)(F)F)c1,95.3%,67.8%,58.5%,23.8%,19.5%,69.8%,69.9%,68%,21%,63.6%,92.5%,66.8%,54.2%,71%,134%,,100%,70.2%,79.6%,71.5%
CCN(CC)CCSc1nc(-c2ccccc2)c(C#N)c(=O)[nH]1,117%,142%,129%,101%,105%,116%,85.1%,108%,99.9%,110%,97%,,116%,110%,128%,112%,208%,150%,105%,99.8%
O=C1COCCN1c1ccc(Nc2nc(Cl)nc(OCc3cn(Cc4ccccc4)nn3)n2)cc1,93.3%,90.8%,101%,90.3%,83.4%,89.4%,95.8%,92.2%,75.7%,101%,85.6%,,94.2%,73.6%,98.6%,101%,92.2%,60%,62%,84.4%
O=C(Nc1nn(-c2ccc(Cl)cc2Cl)nc1-c1ccccc1)c1ccccc1,97.1%,94.1%,85.7%,105%,93.6%,84.3%,110%,84.9%,82.5%,104%,106%,,98.9%,67.6%,117%,94.8%,116%,95.9%,83.5%,85.1%
CCOC(=O)c1c(C)c2c(n1C)CSc1cc(C(=O)c3ccccc3)c(=O)[nH]c1-2,105% [100 µM],108% [100 µM],89.5% [100 µM],102% [100 µM],97.8% [100 µM],82.5% [100 µM],85.8% [100 µM],78.5% [100 µM],91.1% [100 µM],105% [100 µM],122% [100 µM],71.8% [100 µM],103% [100 µM],84.7% [100 µM],103% [100 µM],,87.7% [100 µM],106% [100 µM],87.3% [100 µM],66% [100 µM]
C1=CN2CC(c3ccccc3)=NNC2c2ccccc21 (centres undefined),96.6%,99.4%,37.5%,105%,103%,81.9%,92.8%,75.5%,92.8%,126%,89.7%,73.4%,88.8%,53.8%,120%,,104%,88.3%,40.2%,65.2%
